# What was measured:
# Test in all cases: PBM binding z-score (relative to random genomic background probes); higher = stronger binding; sequences stand for … in GC…GCGATTGACAGCGTAGAATGAAGG
# [1] = system: FXR:RXRa (NR concentration 270 nM, RXRa partner concentration 90 nM)
# Outline: (§1)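 Each nuclear receptor dimer, without ligand, was incubated for 1 h on custom Agilent 4×180K protein-binding microarrays. Binding was detected with antibodies against each partner (one per run), and scanned fluorescence was regression-normalized. The binding z-scores are referenced to random human genomic background probes.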
# [2] = system: LXRa:RXRa (NR concentration 270 nM, RXRa partner concentration 90 nM)
# Outline: as §1
# [3] = system: LXRa homodimer (NR concentration 270 nM)
# Outline: as §1
# [4] = system: LXRb:RXRa (NR concentration 270 nM, RXRa partner concentration 90 nM)
# Outline: as §1
# [5] = system: LXRb homodimer (NR concentration 270 nM)
# Outline: as §1
# [6] = system: PPARa:RXRa (NR concentration 270 nM, RXRa partner concentration 90 nM)
# Outline: as §1
# [7] = system: PPARg:RXRa (NR concentration 180 nM, RXRa partner concentration 90 nM)
# Outline: as §1
# [8] = system: PPARg:RXRa 270nM:90nM, anti-RXR (NR concentration 270 nM, RXRa partner concentration 90 nM)
# Outline: as §1
# [9] = system: PPARg:RXRa 30nM:10nM, anti-RXR (NR concentration 30 nM, RXRa partner concentration 10 nM)
# Outline: as §1
# [10] = system: PPARg:RXRa 90nM:30nM, anti-RXR (NR concentration 90 nM, RXRa partner concentration 30 nM)
# Outline: as §1
# [11] = system: PPARg:RXRa DBDmut IVT, anti-RXR (DBD mutation: RXRa K156A/R161A, NR concentration 270 nM, RXRa partner concentration 90 nM)
# Outline: as §1
# [12] = system: PPARg:RXRa IVT, anti-PPARg (NR concentration 270 nM, RXRa partner concentration 90 nM)
# Outline: as §1
# [13] = system: PPARg DBDmut:RXRa IVT, anti-PPARg (DBD mutation: PPARg1 K132A/R137A, NR concentration 270 nM, RXRa partner concentration 90 nM)
# Outline: as §1
# [14] = system: PPARg DBDmut IVT, anti-PPARg (DBD mutation: PPARg1 K132A/R137A, NR concentration 270 nM)
# Outline: as §1
# [15] = system: PPARg homodimer (NR concentration 180 nM)
# Outline: as §1
# [16] = system: PXR:RXRa (NR concentration 270 nM, RXRa partner concentration 90 nM)
# Outline: as §1
# [17] = system: PXR homodimer (NR concentration 270 nM)
# Outline: as §1
# [18] = system: RARa:RXR (NR concentration 270 nM, RXRa partner concentration 90 nM)
# Outline: as §1
# [19] = system: RARa homodimer (NR concentration 270 nM)
# Outline: as §1
# [20] = system: RARb:RXRa (NR concentration 270 nM, RXRa partner concentration 90 nM)
# Outline: as §1
Sequence,PBM binding z-score [1],PBM binding z-score [2],PBM binding z-score [3],PBM binding z-score [4],PBM binding z-score [5],PBM binding z-score [6],PBM binding z-score [7],PBM binding z-score [8],PBM binding z-score [9],PBM binding z-score [10],PBM binding z-score [11],PBM binding z-score [12],PBM binding z-score [13],PBM binding z-score [14],PBM binding z-score [15],PBM binding z-score [16],PBM binding z-score [17],PBM binding z-score [18],PBM binding z-score [19],PBM binding z-score [20]
ATATGTTGGTTAGCTGGGGTCATTCAGACTAGGC,3.89,4.15,2.39,4.32,1.69,4.26,1.3,2.46,0.784,1.8,0.909,1.74,0.767,1.26,2.8,5.64,3.66,5.26,1.53,2.72
CAAACTAGCTCACCGGAAGGTCAAAGTCCGCATG,2.99,3.06,3.46,3.43,1.02,3.16,0.628,1.58,0.364,0.774,0.993,1.36,-0.25,0.542,2.25,3.37,1.23,3.64,0.685,3.17
ACAGACAGGTGAGTGAAGGTAACCCAGCTGGACG,0.353,-0.0379,-0.585,-0.271,-0.844,0.275,0.708,0.399,-0.129,0.213,0.473,0.884,0.557,-0.411,0.0822,-0.299,-0.316,0.365,-0.386,0.623
CTTATTAGTTGACCATAAGGGCAACCGAAGCTCG,0.831,0.356,0.185,0.373,0.837,0.629,0.439,0.266,0.208,0.259,0.601,0.869,1.18,1.03,0.708,0.686,0.516,0.781,1.3,1.72
GCGACTGGGGCAAAGCAGGGTACCATAAGGTTGG,-0.153,-0.295,-0.964,-0.249,-1.01,0.981,0.93,0.904,-0.207,0.227,3.87,3.24,-0.359,-0.643,-0.201,-0.102,-0.367,0.315,-0.579,0.894
CGTACTGGGCCAAAGGTCATTGATTCCAATGCTC,4.8,5.21,4.25,5.04,0.838,6.66,12.7,10.7,10.2,12.9,5.43,7,0.296,-0.116,4.18,5.73,2.15,6.41,1.62,4.54
AGTCAAAATTCAGGACGAGGTAACGTAAAGCACG,0.194,-0.186,0.224,-0.188,-0.336,0.0316,0.944,0.294,0.281,0.217,-0.124,0.504,0.875,0.0968,0.59,-0.0686,0.0838,0.591,0.657,0.118
CGAACTAGGTCAAGGACTGTGAATCTCCGCACGC,3.02,2.02,-0.179,1.36,-0.152,4.37,7.06,6.47,4.05,5.99,8.18,8.06,0.764,0.958,1.34,0.92,-0.392,1.78,0.232,4.01
ATCGAAAGGTCGACGAGGTTAGTATACACCGTTT,4.41,3.75,0.309,3.11,0.782,4.33,2.6,3.04,0.863,2.24,0.568,1.88,1.2,0.625,1.24,4.03,2.16,3.97,0.691,3.86
AGAACGAGAGCACGCTGAGTTGATAGCAGAGTAG,-0.802,-0.854,-0.51,-0.91,-1.27,-0.425,0.523,-0.601,-0.701,-0.842,0.0563,-0.2,-0.0826,-0.875,-0.952,-0.515,-0.415,-0.666,-1.23,-0.39
TATACAGGGTCAAAGACCAGAGTACGAATGTCGA,7.01,5.81,2.11,4.83,2.31,5.9,6.65,5.94,3.43,5.01,2.05,4.19,1.75,1.67,1.9,3.65,0.419,4.04,0.668,4.25
CGTCAAAGTTCAACTACGGTAACGTAAAGCACGC,6.73,6.61,4.35,4.24,2.11,5.17,4.85,5.54,2.32,4.26,0.132,1.78,0.517,0.931,3.69,5.14,3.79,4.38,2.22,5.2
ACTCGGAGGACAAAGGTCAGTGCTACGCCAGTGA,3.58,3.67,1.45,2.94,0.443,4.64,6.76,6.58,5.31,7.31,0.807,3.58,1.11,-0.05,3.66,3.7,0.26,4.7,1.27,4.5
ATATGTAGGTTACATCCGGGTAATTCAGGCTATG,0.626,5.83,1.24,3,0.708,3.26,5.44,4.35,1.75,3.32,7.57,7.21,4.3,3.2,1.34,0.541,0.614,1.19,0.484,1.22
